A selection: hits, their analogues and other compounds. The true share with any hit is near 3.4%.
GPR151 ag – activates the human receptor GPR151 | hit rate 1% among 650,000 | activation, % at 11.2 µM | AID 1508602 | Q8TDV0 | PathHunter beta-arrestin GPR151 cells, luminescence; in the data active = activation above about 4.9%
FBW7 activator – activators of human E3 ligase FBW7. AID 1259310. normalized activity (activation), % at 26.1 µM. hit rate 0.13% among 650,000. AlphaScreen FBW7–phospho-cyclin E peptide binding, activator screen; in the data active = normalized activity above about 1.9%;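 also: purified mutant Fbw7 with reduced substrate affinity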
MITF inh – blocks human microphthalmia-associated transcription factor; O75030; AlphaScreen MITF homodimerization, bead proximity signal; inhibition, % at 2.6 µM; hit rate 0.91% among 650,000; AID 1259374; in the data active = inhibition above about 50%
TEAD-YAP block – TEAD-YAP interaction inhibition; HEK-TIYL cells, TEAD-Gal4/YAP UAS-luciferase luminescence; inhibition, % at 9.12 µM; hit rate 1.4% among 640,000; in the data active = inhibition above about 32%
GPR151 confirm – human GPR151 activation, confirmation screen; shares compounds with GPR151 ag; GPR151 PathHunter beta-arrestin cells, luminescence, 90 min; % of EA-reagent control over plate median; activation, % at 11.2 µM; 6,700 tested, under 10 active; AID 1508609;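 active = mean percent activation across replicates above the confirmation screen cutoff of 4.91%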
GPR119 counter – GPR119 activation, counter-screen for GPR151 activators; shares compounds with GPR151 ag; GPR119 PathHunter beta-arrestin cells, luminescence, 90 min; 0 = compound-well median, 100 = enzyme-acceptor control; activation, % at 11.2 µM; hit rate 0.3% among 6,700; AID 1508611;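 active = mean percent activation in the counterscreen above 29.09%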;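 also: counterscreen on off-target GPR119 to flag nonselective hits from the GPR151 activator screen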
Target sequence (Q8TDV5 whole entry, looked up): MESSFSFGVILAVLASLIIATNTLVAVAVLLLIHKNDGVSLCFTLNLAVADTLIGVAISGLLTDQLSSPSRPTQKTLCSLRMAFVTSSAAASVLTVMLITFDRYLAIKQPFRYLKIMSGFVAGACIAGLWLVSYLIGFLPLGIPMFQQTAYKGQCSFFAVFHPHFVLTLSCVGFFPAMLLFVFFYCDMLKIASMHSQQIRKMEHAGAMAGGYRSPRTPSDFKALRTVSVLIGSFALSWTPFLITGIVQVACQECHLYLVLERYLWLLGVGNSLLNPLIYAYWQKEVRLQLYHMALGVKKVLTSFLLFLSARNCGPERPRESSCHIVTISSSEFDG
Each line names hits and unclear results; the compound was inactive in the other large screens (follow-up assays come after a bar, where shown); ! = a repeat was not active.

CCCNc1cc(N2CCCC2CO)ncn1 (stereo unspecified)	none
COc1cc(CNc2ccc3ncc(-c4cccnc4)n3n2)cc(OC)c1OC	GPR151 ag 7.8 | GPR151 confirm inactive | GPR119 counter inactive
COc1ccccc1-c1nc(SCc2ccccc2)n[nH]1	none
COc1ccc(NC(=S)N2CCC(N(C)C(C)C)CC2)cc1	GPR151 ag 5.9 | GPR151 confirm inactive | GPR119 counter inactive
Cn1c(=O)c2cc3c(nc2n(C)c1=O)CC(C)(C)CC3=O	none
CN1CCN(c2c(F)cc3c(=O)c(C(=O)O)cn(CCF)c3c2F)CC1	GPR151 ag 6.3! | GPR151 confirm inactive | GPR119 counter inactive
CCCCCn1c(SC(C(=O)NCc2ccccc2)C(=O)NCc2ccccc2)nc2cc(C(=O)NCc3ccco3)ccc2c1=O	none
CCCN(CCC)C(=O)Cc1ccc(Br)cc1	GPR151 ag 8.4 | GPR151 confirm inactive | GPR119 counter inactive
COc1ccc(-c2nc(CSCC(=O)NCC(OC)OC)c(C)o2)cc1	none
O=C(COc1ccc(Cl)cc1Cl)NCc1ccco1	none
O=C1C2C3CCC(C3)C2C(=O)N1c1ccc(OS(=O)(=O)c2ccccc2)cc1 (stereo unspecified)	GPR151 ag 7.6 | GPR151 confirm inactive | GPR119 counter inactive
CN1CCN(c2ccccc2NC(=O)Cc2ccc(Cl)cc2)CC1	GPR151 ag 6.1 | GPR151 confirm inactive | GPR119 counter inactive
CN(C)c1ccc(/C=C/CN2CCC(O)CC2)cc1	none
COc1ccc(-c2cc(C(=O)Nc3cnn(Cc4ccc(F)cc4)c3)no2)cc1OC	GPR151 ag 9.9 | GPR151 confirm inactive | GPR119 counter inactive
CCCNC(=O)C1CCN(C(=O)N2CC(C)Oc3ccc(Cl)cc32)CC1 (stereo unspecified)	GPR151 ag 11 | GPR151 confirm inactive | GPR119 counter inactive
CC1=C(C#N)C(=O)N(C)C(=O)/C1=C/c1ccc(-c2cccc(Cl)c2C)o1	GPR151 ag 5.0 | GPR151 confirm inactive | GPR119 counter inactive
CCOC(=O)N1CCN(Cc2cccc(C)c2)CC1	none
COc1ccc2ccc(OC)c(C3C(C#N)=C(N)OC4=C3C(=O)CC(C)(C)C4)c2c1 (stereo unspecified)	none
Cc1cc2c(c(-c3ccc(C(N)=O)cn3)c1)OC(CNC(=O)C13CC4CC(CC(C4)C1)C3)C2 (stereo unspecified)	GPR151 ag 7.1 | GPR151 confirm inactive | GPR119 counter inactive
Cc1ccc(NC(=O)c2cccc(S(=O)(=O)Nc3ccc(C)cc3)c2)cc1	none
CC(C)(C)c1csc2ncc(C(=O)NCc3cccs3)c(=O)n12	GPR151 ag 5.2 | GPR151 confirm inactive | GPR119 counter inactive
CCCCC(C)(C)[C@H](O)/C=C/[C@H]1C=CC(=O)[C@@H]1CCCCCCC(=O)O	none (no result: FBW7 activator, TEAD-YAP block)
O=C(CCc1nnc2n(Cc3ccc(F)cc3)c(=O)c3ccccc3n12)Nc1ccccc1	none
COc1ccccc1OCCn1cc(/C=C(\C#N)C(=O)NC2CC2)c2ccccc21	GPR151 ag 5.6 | GPR151 confirm inactive | GPR119 counter inactive
O=C1/C(=C/c2ccc3c(c2)OCO3)SC(=S)N1Cc1ccco1	none
COc1ccc(-c2nc(SCC(=O)Nc3ccc4c(c3)OCCO4)n[nH]2)cc1	none
O=C(CC1C(=O)NCCN1Cc1ccc2ccccc2c1)NC1CCCCCC1 (stereo unspecified)	GPR151 ag 9.5 | GPR151 confirm inactive | GPR119 counter inactive
COc1ccc(CC(=O)NCc2ccco2)cc1	none
COc1ccc(C[C@@H]2NC(=O)[C@H]3CN(C(=O)c4ccc(-c5ccccc5)cc4)CCN3C2=O)cc1	none
c1cc(NCCN2CCOCC2)nc(-c2ccc(N3CCOCC3)nc2)n1	GPR151 ag 6.1 | GPR151 confirm inactive | GPR119 counter inactive
O=C1CCCN1CCCNc1ccnc(N2CCOCC2)n1	none
Cc1ccc(CNC(=O)CCCn2c(=S)[nH]c3ccsc3c2=O)cc1	none
COc1ccccc1-n1c(SCc2ccncc2)nc2c(sc(=S)n2Cc2ccccc2)c1=O	none
Cc1nc(C)c(NC(=O)N2CCCCC2C)cc1NC(=O)N1CCCCC1C (stereo unspecified)	GPR151 ag 4.9 | GPR151 confirm inactive | GPR119 counter inactive
O=C(NCC1CCCN(Cc2cccc3c2OCO3)C1)c1cccnc1 (stereo unspecified)	none
COc1ccc(CN2CCN(CCCc3ccccc3)C(CCO)C2)c(OC)c1 (stereo unspecified)	GPR151 ag 5.0 | GPR151 confirm inactive | GPR119 counter inactive
COc1ccc(/C=C(/NC(=O)c2ccco2)C(=O)N2CCN(C)CC2)cc1	none
Cc1csc2nc(CNS(=O)(=O)c3ccc4ccccc4c3)cn12	none
CCOc1ccc(N2CC(C(=O)OC)CC2=O)cc1 (stereo unspecified)	GPR151 ag 6.4 | GPR151 confirm inactive | GPR119 counter inactive
c1ccc2c(-c3cnn4c(N5CCOCC5)ccnc34)cccc2c1	none
CCc1nc2sc(C(c3cccc(OC)c3)N3CCC(C(N)=O)CC3)c(O)n2n1 (stereo unspecified)	GPR151 ag 5.8 | GPR151 confirm inactive | GPR119 counter inactive
CCN1CNC(=S)N(c2ccc(F)c(Cl)c2)C1	GPR151 ag 6.0 | GPR151 confirm inactive | GPR119 counter inactive
CCN1CCN(c2nc3c(C)ccc(C)c3cc2C#N)CC1	none
NC(=O)C1(Nc2ccccc2)CCCCC1	GPR151 ag 6.8 | GPR151 confirm inactive | GPR119 counter inactive
COc1ccc(CCNc2cc(C)nc(NCCN3CCOCC3)n2)cc1	none
Cc1ccc2occ(C(=O)c3ccccc3Cl)c(=O)c2c1	GPR151 ag 7.7 | GPR151 confirm inactive | GPR119 counter inactive
O=C(N1CCCCCC1)N1CCN(C(=O)N2CCOCC2)CC1	GPR151 ag 5.8 | GPR151 confirm inactive | GPR119 counter inactive
CCn1ncc(CNC(=O)c2cc3nc(-c4ccco4)cc(C(F)(F)F)n3n2)c1C	GPR151 ag 5.0 | GPR151 confirm inactive | GPR119 counter inactive
O=[N+]([O-])c1ccc(Cl)cc1NCCOCC(F)(F)F	GPR151 ag 5.2 | GPR151 confirm inactive | GPR119 counter inactive
Cc1noc(CNC(=O)c2ccc3ccccc3n2)n1	GPR151 ag 5.4 | GPR151 confirm inactive | GPR119 counter inactive
CCOC(=O)c1ccc(N=Cc2c(O)n(-c3cccc(OC)c3)c(=O)[nH]c2=O)cc1	none
S=C1NC2=C(C(c3ccc(Br)cc3)N1)N1CCC2CC1 (stereo unspecified)	GPR151 ag 5.7 | GPR151 confirm inactive | GPR119 counter inactive
Cc1ccc(CCNC(=O)CN2C(=O)CCSc3ccccc32)cc1	none
